The text below walks through data of paper PMC5869772, “Quantitative profiling of BATF family proteins/JUNB/IRF hetero-trimers using Spec-seq”.

The experiment concerns the target T1, BATF3;JUNB (human;human, UniProt Q9NR55;P17275 1-127;148-347, |).
T1 sequence 1: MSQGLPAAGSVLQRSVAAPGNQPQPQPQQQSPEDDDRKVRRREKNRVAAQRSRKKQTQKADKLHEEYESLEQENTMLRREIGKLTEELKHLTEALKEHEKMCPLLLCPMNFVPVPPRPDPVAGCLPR
T1 sequence 2: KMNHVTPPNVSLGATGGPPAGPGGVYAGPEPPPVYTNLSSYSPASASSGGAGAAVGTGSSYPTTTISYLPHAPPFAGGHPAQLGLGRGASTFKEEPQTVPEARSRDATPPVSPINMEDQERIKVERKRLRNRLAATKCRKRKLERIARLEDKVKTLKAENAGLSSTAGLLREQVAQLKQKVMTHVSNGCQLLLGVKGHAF
Briefly: Spec-seq (EMSA and sequencing of bound and unbound bands); 100 nM BATFx-JUNB, 1 uM dsDNA library, 50 mM K acetate, 20 mM Tris-acetate, 10 mM Mg acetate, 100 ug/ml BSA, pH 7.9, 10% glycerol, 30 min on ice; native 9% PAGE at 4 C; low values mean tight binding. Conditions: protein: recombinant;recombinant; tags: N-terminal mCherry-TEV, cleaved off;C-terminal 6His; copies: 1;1; dsDNA, one strand shown. The method in brief:
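The protein, at 100 nM, was incubated with 1 μM double-stranded degenerate DNA library for 30 min on ice in NEB Cutsmart buffer with 10% glycerol, then resolved by native 9% PAGE at 4 °C. Excised bound and unbound bands were PCR-barcoded and Illumina-sequenced, and each sequence's relative binding energy in kT is −ln of its bound/unbound read-count ratio.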
Turning to “GATAGTCTCATTTTCACCCCGTGAAAATGAGTCATTGTTCCATTACAGTATCTGT”, the binding signal was -1.35 kT. Under “GATAGTCTCATTTTCACCCCGTGAAATGATGTCATTGTTCCATTACAGTATCTGT” stands -1.63 kT; under “GATAGTCTCATTTTCACCCCGTGAAATTACTCATTTGTTCCATTACAGTATCTGT”, -0.827 kT; under “GATAGTCTCATTTTCACCCCGTGAAACTGCGTCATTGTTCCATTACAGTATCTGT”, -0.774 kT. For “GATAGTCTCATTTTCACCCCGTGAAATCGAGTCATTGTTCCATTACAGTATCTGT” the value was -0.401 kT. With “GATAGTCTCATTTTCACCCCGTGAAATGAGTCAGTTGTTCCATTACAGTATCTGT”, the binding signal is -0.715 kT.

Take “GATAGTCTCATTTTCACCCCGTGAAATGACCTCATTGTTCCATTACAGTATCTGT”: the binding signal is -0.817 kT. Under “GATAGTCTCATTTTCACCCCGTGAAATGACGTTATTGTTCCATTACAGTATCTGT” stands -0.68 kT; under “GATAGTCTCATTTTCACCCCGTGAAATGAGTCATTTGTTCCATTACAGTATCTGT”, -1.42 kT. For “GATAGTCTCATTTTCACCCCGTGAAACGACGTCATTGTTCCATTACAGTATCTGT” the value was -1.03 kT; for “GATAGTCTCATTTTCACCCCGTGAAATGACTGAGTTGTTCCATTACAGTATCTGT”, 0.26 kT; for “GATAGTCTCATTTTCACCCCGTGAAATGACATCATTGTTCCATTACAGTATCTGT”, -1.1 kT. Under “GATAGTCTCATTTTCACCCCGTGAAATGAGTGAATTGTTCCATTACAGTATCTGT” stands 0.58 kT; under “GATAGTCTCATTTTCACCCCGTGAAATGAATCATTTGTTCCATTACAGTATCTGT”, -0.732 kT. As to “GATAGTCTCATTTTCACCCCGTGAAATGACGTCCTTGTTCCATTACAGTATCTGT”, the binding signal was -0.0593 kT. As for “GATAGTCTCATTTTCACCCCGTGAAATGACCCACTTGTTCCATTACAGTATCTGT”, the binding signal is 0.927 kT. For “GATAGTCTCATTTTCACCCCGTGAAATGACTCGTTTGTTCCATTACAGTATCTGT” the value was 0.243 kT.

Turning to “GATAGTCTCATTTTCACCCCGTGAAAGAGAGTCATTGTTCCATTACAGTATCTGT”, the binding signal came to 0.155 kT. With “GATAGTCTCATTTTCACCCCGTGAAATTCAGTCATTGTTCCATTACAGTATCTGT”, the binding signal was -0.0636 kT. For “GATAGTCTCATTTTCACCCCGTGAAATGCCGTCATTGTTCCATTACAGTATCTGT” the value was -0.649 kT; for “GATAGTCTCATTTTCACCCCGTGAAACGAGTCATTTGTTCCATTACAGTATCTGT”, -0.111 kT. Under “GATAGTCTCATTTTCACCCCGTGAAAGTGGGTCATTGTTCCATTACAGTATCTGT” stands 0.613 kT; under “GATAGTCTCATTTTCACCCCGTGAAAGTGCGTCATTGTTCCATTACAGTATCTGT”, -0.851 kT; under “GATAGTCTCATTTTCACCCCGTGAAAAGGAGTCATTGTTCCATTACAGTATCTGT”, 0.185 kT. “GATAGTCTCATTTTCACCCCGTGAAATGAGGCAGTTGTTCCATTACAGTATCTGT”: the binding signal turned out to be 1.27 kT.

As to “GATAGTCTCATTTTCACCCCGTGAAATGAGTCCATTGTTCCATTACAGTATCTGT”, the binding signal is 0.51 kT. Under “GATAGTCTCATTTTCACCCCGTGAAATGACGCAGTTGTTCCATTACAGTATCTGT” stands -0.216 kT; under “GATAGTCTCATTTTCACCCCGTGAAATGAGACAATTGTTCCATTACAGTATCTGT”, 0.853 kT; under “GATAGTCTCATTTTCACCCCGTGAAATGAGTCGCTTGTTCCATTACAGTATCTGT”, 0.711 kT.

Regarding “GATAGTCTCATTTTCACCCCGTGAAATGAGTTAGTTGTTCCATTACAGTATCTGT”, the binding signal was found to be 0.772 kT. Under “GATAGTCTCATTTTCACCCCGTGAAATGACTTACTTGTTCCATTACAGTATCTGT” stands 0.342 kT; under “GATAGTCTCATTTTCACCCCGTGAAATTGAGTCATTGTTCCATTACAGTATCTGT”, -1.45 kT.

Regarding “GATAGTCTCATTTTCACCCCGTGAAAGGAGTCATTTGTTCCATTACAGTATCTGT”, the binding signal stood at 0.243 kT.
